# Data: PubChem BioAssay AID493192 (National Center for Advancing Translational Sciences (NCATS), 2011)
# Inconclusive results are not listed. Where a call stands in place of a potency, no number is given. The source made the active and inactive calls. The call rests on the fitted dose curve; in most records, active means well fitted activation curve with a large enough effect; inconclusive means small, poorly fitted or top-dose-only effect; inactive means no such curve, though single readings can be large or run the other way.
# Assay: qHTS Assay for Identifying a Potential Treatment of Ataxia-Telangiectasia: Hit Validation;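 further: phospho-KAP1 level by AlphaLISA as a proxy for ATM-like kinase activity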
# Conditions: Ataxia-telangiectasia cell-based hit validation qHTS, in ATM-null A-T patient fibroblasts; series mostly up to 76.9 µM
# Procedure, shortened: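 hTERT-immortalized A-T patient fibroblasts (F2112) were dosed at up to 76.7 uM final for 60 min at 37C. After a further 30 min incubation, cells were lysed, and phospho-KAP1 was detected by AlphaLISA after 6 hr at 25C.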
# Potency means the concentration at half of the fitted maximal effect.
row,Structure (SMILES),Potency
1,COC(=O)c1cccc2c1-c1ccccc1/C2=N\NC(N)=O,inactive
2,CC(C)Nc1nc(Oc2ccc(=O)n(-c3ccccc3)n2)nc(N(C)C)n1,inactive
3,COc1ccc(Oc2ncnc3c2oc2ccc(Br)cc23)cc1,inactive
4,COc1cc(CCC(=O)OCC(=O)N2CCc3ccccc32)cc(OC)c1OC,inactive
5,O=C(CN1CCN(Cc2ccccc2)CC1)Nc1ccc(Cl)cc1,inactive
6,COc1ccc(C(CNC(=O)C(Cc2ccccc2)NC(N)=O)N(C)C)cc1 (stereo unspecified),inactive
7,CCC(Oc1ccccc1)C(=O)N(C)CC(=O)N(CC(C)C)c1c(N)n(CC(C)C)c(=O)[nH]c1=O (stereo unspecified),inactive
8,O=C(Nc1cnn(C23CC4CC(CC(C4)C2)C3)c1)c1cnn2cccnc12,inactive
9,COc1ccccc1N1CCN(C(=O)c2cc(=O)c3c(C)cc(C)cc3o2)CC1,inactive
10,COc1ccc(C(=O)CSc2nc3ncccc3[nH]2)cc1OC,inactive
11,Oc1cccc(NC(=S)N=Nc2c(O)[nH]c3ccccc23)c1,inactive
12,Cc1oc2ccc(OCc3ccc(Br)cc3)cc2c1C(=O)O,inactive
13,CC(C)c1ccc(C(C(=O)NC2CCCCC2)N(C(=O)c2ccccn2)c2cccnc2)cc1 (stereo unspecified),inactive
14,O=C(COc1ccccc1Cl)NCCCNC(=O)c1cnccn1,inactive
15,CNC(=O)c1ccc(-c2sc3nc(N4CCOCC4)c4c(c3c2N)CC(C)(C)OC4)o1,29.2 µM (active)
16,COc1ccc(C2c3ccc(O)cc3Oc3ncn(CC(C)C)c(=N)c32)cc1 (stereo unspecified),inactive
17,CNC(=S)N(CCO)Cc1cc2cc3c(cc2[nH]c1=O)OCCO3,inactive
18,COc1ccc(N(CCC#N)C(=O)/C(C#N)=C\c2cccs2)cc1,inactive

row,Structure (SMILES),Potency
1,Cc1ccccc1OCC(=O)Nc1cccc(C(=O)O)c1,inactive
2,CCN(CC)c1ccc2c(Cl)c(Br)c(=O)oc2c1,36.8 µM (active)
3,CCOc1ccc(NC2=CC(=O)CCC2)cc1,inactive
4,Cc1ccc2c(c1)C(=O)CC(O)(C(F)(F)F)O2 (stereo unspecified),inactive
5,Cn1cnc([N+](=O)[O-])c1SCCO,inactive
6,O=C(NC12CC3CC(CC(C3)C1)C2)c1cccc(OC(F)F)c1,inactive
7,O=C(OCCc1cc2ccccc2c(=O)o1)c1cccc(Br)c1,inactive
8,Cc1ccc2c(c1)sc(=NC(=O)C1CC1)n2C,18.4 µM (active)
9,O=C(Nc1ccc(N2CCCC2)cc1)c1ccc(Cl)cc1Cl,inactive
10,COc1ccc(/C=N/Nc2nc(=O)[nH]nc2C)cc1OC,inactive
11,CCOC(=O)CNS(=O)(=O)Cc1ccccc1,inactive
12,O=[N+]([O-])c1ccc(F)cc1F,29.2 µM (active)
13,COc1cccc(CNC(=O)C(CC(C)C)NC(=O)c2ccccc2C)c1 (stereo unspecified),inactive
14,CCOC(=O)c1ccccc1NC(=O)c1ccc2nc[nH]c2c1,inactive
15,Cc1ccc(-c2noc(CCC(=O)NC3CCN(Cc4ccccc4)CC3)n2)cc1,inactive
16,CCOC(=O)N1CCN(c2nc(N(c3ccccc3)c3ccccc3)nc(-n3ccnc3)n2)CC1,inactive
17,CCn1nc(C)c(/C=N/NC(=O)Cn2cncn2)c1C,inactive
18,CN(CCc1ccccn1)C(=O)c1cc(COc2ccc(F)cc2F)on1,inactive
